Assay results published in PubChem BioAssay (NCATS).
Records with an inconclusive call do not appear. A number with no mark means an inactive call. Calls come from the whole dose curve.

Test: Cell Viability - BJ (AID 421);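 note: cells exposed to compound for 40 hours at 37 °C before readout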
Settings: BJ fibroblast viability, qHTS
Source text: NIH Chemical Genomics Center [NCGC]
NIH Molecular Libraries Screening Centers Network [MLSCN]
National Institutes of Environmental Health Sciences [NIEHS]
National Toxicology Program [NTP]
We have developed a 1536-well cell-based assay for quantitative high throughput screening (qHTS) against a number of cell lines to determine in vitro cytotoxicity of small molecules. This particular assay uses the BJ cell line from ATCC which is derived from normal human foreskin fibroblasts.
NCGC Assay Protocol Summary:
The CellTiter-Glo luminescent cell viability assay (Promega) is a homogeneous method to measure the number of viable cells in culture. The end point readout of this assay is based on quantitation of intracellular ATP, an indicator of metabolic activity, using the luciferase reaction. Luciferase catalyzes the oxidation of beetle Luciferin to oxyluciferin and light in the presence of ATP. The luminescent signal is proportional to amount of ATP present.
Using the CellTiter-Glo luminescent cell viability assay, the amount of cellular ATP was measured in the BJ cell line with complete culture medium following compound treatment for 40 hours. The assay was performed in opaque white Kalypsys 1536-well plates. In the screen, tamoxifen and doxorubicin were used as positive controls. Library compounds were measured for their ability to cause acute toxicity in the cell line, as reflected by a decrease in intracellular ATP levels, in a concentration-dependent manner. Data were normalized to the controls for basal activity (DMSO only) and 100% inhibition (100 uM tamoxifen). AC50 values were determined from concentration-response data modeled with the standard Hill equation.
qHTS protocol fo CellTiter Glo BJ cellular assay
[Step] [Parameter] [Value] [Description]
1. Reagent; 5 uL; 1500 BJ cells/well
2. Time; 5 hr; 37 °C incubation
4. Controls; 23 nL; Tamoxifen 0.34 uM to 100 uM & Doxorubicin 0.02 nM to 100 uM
5. Time; 40 hr; 37 °C incubation
6. Reagent; 5 uL; CellTiter Glo reagent
7. Time; 20 min; Room Temperature
8. Detection; Luminescence; Viewlux plate reader
Keywords: cell viability, cytotoxicity, BJ cell line, luminescence, NTPHTS, NTPHTS_NCGC, NIEHS, EPA, DSSTox, MLSMR, MLSCN, NIH Roadmap, qHTS, NCGC
Potency is the fitted concentration of half-maximal effect.

Row | Structure (SMILES) | Potency [µM]
1 | O=C(O)c1cccc(Cl)c1 | > 92
2 | Nc1ccc(-c2ccc(N)cc2)cc1 | > 92
3 | C=CC(=O)OC | > 92
4 | ClC(Br)Br | > 92
5 | ClCCOCCCl | > 92
6 | S=c1[nH]c2ccccc2[nH]1 | > 92
7 | N#CCCCCC#N | > 92
8 | CCCCOC(C)=O | > 92
9 | O=[N+]([O-])c1cccc2c([N+](=O)[O-])cccc12 | > 92
10 | Nc1cc(Cl)ccc1Cl | > 92
11 | Cc1ccc(OP(=O)(Oc2ccc(C)cc2)Oc2ccc(C)cc2)cc1 | > 92
12 | CCCCCOC(=O)c1ccccc1C(=O)OCCCCC | > 92
13 | COC(=O)c1ccccc1N | > 92
14 | Nc1cc(Cl)cc(C(=O)O)c1Cl | > 92
15 | O=[N+]([O-])c1ccc(O)c([N+](=O)[O-])c1 | > 92
16 | CCCCCC[N+](=O)[O-] | > 92
17 | O=[N+]([O-])c1ccc2c3c(cccc13)CC2 | > 92
18 | Nc1c(Br)cc([N+](=O)[O-])cc1[N+](=O)[O-] | > 92
19 | O=P(OCCCl)(OCCCl)OCCCl | > 92
20 | O=C(Cl)c1ccccc1F | > 92

Row | Structure (SMILES) | Potency [µM]
21 | NC1CCC(CC2CCC(N)CC2)CC1 (stereo not given) | > 92
22 | O=C(Cl)OCc1ccccc1 | > 92
23 | N#CC(Br)Br | > 92
24 | C=CCBr | > 92
25 | C=C(C)CCl | > 92
26 | Nc1cc(Cl)ccc1O | > 92
27 | Cc1cnc[nH]1 | > 92
28 | CN(C)c1ccc(N=Nc2ccccc2)cc1 | > 92
29 | CCC/C=N/O | > 92
30 | N#CCCC#N | > 92
31 | Nc1cc(Cl)cc(Cl)c1 | > 92
32 | O=[N+]([O-])c1ccc(Cl)c(Cl)c1Cl | > 92
33 | c1ccc(OCC2CO2)cc1 (stereo not given) | > 92
34 | C=CC(=O)OCC(CC)CCCC (stereo not given) | > 92
35 | C/C=C/CC#N | > 92
36 | Clc1cccc(Cl)c1 | > 92
37 | O=c1ccc(=O)[nH][nH]1 | > 92
38 | Nc1ccc(Oc2ccc(N)cc2)cc1 | > 92
39 | Oc1c(Cl)cccc1Cl | > 92
40 | CC(C)OS(C)(=O)=O | > 92
